Experimental data published in ChEMBL document CHEMBL1157539, “Thousands of chemical starting points for antimalarial lead identification” (Nature, 2010).

Experiments:
Plasmodium falciparum = test: GSK_TCMDC: Inhibition of Plasmodium falciparum 3D7 in whole red blood cells, using parasite LDH activity as an index of growth. Test compounds present at 2uM; format: functional
HepG2 = test: GSK_TCMDC: Percent inhibition of human HepG2 cell line. Test compounds present at 10uM.; format: functional

| Compound | Inhibition (Plasmodium falciparum) [%] | Inhibition (HepG2) [%] |
| --- | --- | --- |
| CC(C)C(=O)NC(NC(=S)Nc1ccc(Br)cc1)C(Cl)(Cl)Cl (stereo unspecified) | 93 | 0 |
| CC(C)CNC(=O)c1ccc(-c2cccc(CN3CCC(N4CCCC4)CC3)c2)nc1.O=C(O)C(F)(F)F | 81 | 4 |
| COc1cc2ncnc(Nc3ccc(OC(F)(F)c4ccccc4)cc3)c2cc1OC.Cl | 91 | 14 |
| Br.Oc1ccc(CCNCCCCCNCCCc2ccc(Cl)cc2)cc1O | 91 | 22 |
| COc1ccc(CNC(=O)Nc2cccc(-c3csc(NC(=N)N)n3)c2)cc1 | 80 | 8 |
| C=CC(C)C1OC(=O)c2cc(OC)cc(OC)c21 (stereo unspecified) | 100 | 100 |
| COc1ccc(/N=C(\N)Nc2ccccc2)nc1Cc1ccccc1 | 81 | 17 |
| COc1c(C2CCN(CCCCNC(=O)C=Cc3ccccc3C(F)(F)F)CC2)ccc2c1CCCC2 | 96 | 98 |
| O=CO.c1ccc2c3c([nH]c2c1)C(c1ccc2c(c1)CCO2)N(c1ncnc(N2CCN(CCCN4CCOCC4)CC2)n1)CC3 (stereo unspecified) | 80 | 37 |
| CC(=O)Nc1cccc(Nc2c3ccccc3nc3ccccc23)c1 | 82 | 31 |
| Cc1ccc(-n2c(C)cc(C(=O)CN3C(=O)NC(Cc4ccccc4)C3=O)c2C)cc1 (stereo unspecified) | 82 | 0 |
| COc1ccc(Cl)cc1N1CCN(CCCNC(=O)c2ccc(-c3nc4c(C)cccc4[nH]3)s2)CC1 | 98 | 0 |
| Cc1nc(Nc2ccc(F)cc2)nc(N2CCc3ccccc3[C@@H]2C)c1C.Cl | 92 | 12 |
